An excerpt weighted towards active compounds, which were near 32% of everything screened.
CYP2C19 activ: cytochrome P450 2C19 (human) activation; activation factor at 5 µM; 96,000 tested, under 10 active; recombinant CYP2C19, luciferin-H EGE luminescence; stronger effect = higher value; 0 = fully inhibited enzyme, 1 = untreated enzyme; AID 1025; P33261;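 active means activation factor of at least 2 at 5 µM in the primary screen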;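 further: 0 = wells with 2.5 mM tranylcypromine and 1 = vehicle-only wells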
PostGolgi ctrl: growth of the yeast control strain, post-Golgi counter-screen; inhibition, % at 10 µM; efflux-deficient yeast background strain, growth absorbance A615, 16 h; actives 5% (n = 98,000)
CYP2C19 inh: inhibitors of human CYP2C19. inhibition, % at 5 µM. actives 21% (n = 96,000). CYP2C19 Supersomes, luciferin-H EGE luminescence, 30 min. P33261;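 active means CYP2C19 inhibition above a set limit at 5 µM in the primary screen, cut at about 50% in these data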;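 further: plate controls were negative control wells for no effect and 2.5 mM tranylcypromine positive control for full effect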
CYP2C9 inhib: inhibitors of human CYP2C9; CYP2C9 Supersomes, luciferin-H conversion, luminescence; inhibition, % at 5 µM; actives 20% (n = 96,000);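 active means blocking of liver enzyme CYP2C9 beyond about 50% at 5 µM, limit read from the data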
Target sequence (P11712 whole entry, looked up): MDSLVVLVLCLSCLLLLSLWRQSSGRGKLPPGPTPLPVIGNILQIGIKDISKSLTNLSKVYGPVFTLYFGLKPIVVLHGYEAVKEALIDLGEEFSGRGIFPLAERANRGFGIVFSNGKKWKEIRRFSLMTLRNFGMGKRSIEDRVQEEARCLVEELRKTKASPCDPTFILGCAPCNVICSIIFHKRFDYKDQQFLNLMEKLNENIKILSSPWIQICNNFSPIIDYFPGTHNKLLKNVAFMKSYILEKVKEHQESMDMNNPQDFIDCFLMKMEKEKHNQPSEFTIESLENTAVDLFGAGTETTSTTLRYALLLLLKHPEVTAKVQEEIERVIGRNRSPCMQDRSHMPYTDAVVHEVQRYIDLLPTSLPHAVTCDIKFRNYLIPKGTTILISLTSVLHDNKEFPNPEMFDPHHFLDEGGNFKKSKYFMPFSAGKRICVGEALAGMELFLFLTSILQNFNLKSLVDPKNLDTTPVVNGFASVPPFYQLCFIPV
PostGolgi yeast: growth inhibition of a yeast mutant, post-Golgi transport screen | actives 0.9% (n = 98,000) | AID 739 | post-Golgi transport phenotypic cell assay | inhibition, % at 10 µM;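 further: yeast cells grown in 1536-well plates; yeast grown about 18 h at 30C before absorbance read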
CYP2C9 activ: activators of human CYP2C9 | recombinant CYP2C9, luciferin-H conversion, luminescence; stronger effect = higher value; factor 1 = untreated enzyme, 0 = blocked | actives 1.4% (n = 96,000) | activation factor at 5 µM | P11712;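 active means activation factor of 2 or more for CYP2C9 at a 5 µM dose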;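 further: 0 = sulfaphenazole-blocked wells and 1 = vehicle-only wells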
* marks the source's active call; other numbers are inactive results; . = no result shown. Unless noted, no stated cut-off is given here; in the data, active means inhibition above about 30%; inactive means the rest.

SMILES	CYP2C19 activ	PostGolgi ctrl	CYP2C19 inh	CYP2C9 inhib	PostGolgi yeast	CYP2C9 activ
Cc1cc(C)nc(-n2nc(C)cc2NC(=O)CNCc2ccccc2)n1	0.7	8	33	61*	11	0.4
Cc1ccccc1C(=O)Oc1ccc(Br)cc1C(=S)N1CCCC1	0.5	17	52*	41	9	0.6
C/C(=N\Nc1nc2c(s1)CCCC2)c1ccccc1	0.3	20	72*	82*	-3	0.2
Cc1ccc2cc(CCNC(=O)c3ccc4c(c3)OCO4)c(=O)[nH]c2c1C	1	2	0	60*	2	0.4
C=CCn1c(C)c(C(C)=O)c(N2CCN(c3ccccc3)CC2)nc1=S	0.9	3	9	12	-1	0.9
COC(=O)C1=C(C)N=C2SC(C#N)=C(N)N2C1c1ccc(OCc2ccccc2)cc1 (stereo not given)	0.7	16	32	69*	24	0.3
O=C(COc1ccccc1)Nc1nnc(-c2ccc(Cl)s2)o1	0.9	20	13	49	12	0.5
CC(C)CC(=O)NC(=S)Nc1nc(-c2cccc3ccccc23)cs1	0.6	22	42	57*	-10	0.4
COCCOC(=O)C1=C(C)NC(SCC(=O)NC(C)(C)C)=C(C#N)C1c1ccco1 (stereo not given)	0.2	-4	82*	86*	-4	0.1
COc1ccc(C)cc1-n1nnnc1SCC(=O)Nc1cc(C)on1	.	13	.	.	2	.
O=c1[nH]c(N2CCOCC2)nc2c1CCCC2	1	-1	-1	-11	-5	1.1
Cn1c(SCC(=O)N2CCN(c3ccccc3)CC2)nnc1-c1ccco1	0.9	7	10	4	6	1
Cc1ccc(Cn2nnc3c(=O)[nH]c(C4CCCN(C(=O)Nc5ccc(F)cc5F)C4)nc32)cc1 (stereo not given)	0.6	8	40	54*	-1	0.5
NS(=O)(=O)c1ccc(CCNC(=O)COC(=O)C2CCCN2C(=O)c2cccs2)cc1 (stereo not given)	0.2	21	75*	37	0	0.6
Cc1cc(=O)n2nc(-c3ccccc3)sc2c1C#N	1.1	4	-12	-18	-1	1.2
COC(=O)c1ccccc1Nc1ccccc1	1.1	2	-9	2	-3	1
O=C(CC(c1ccccc1)c1cc(Br)ccc1O)NCCN1CCOCC1 (stereo not given)	0.2	-1	85*	56*	-2	0.4
CCN(CC)c1ccc(/C=c2\sc3nnc(-c4ccccc4Cl)n3c2=O)cc1	0.9	11	6	19	-4	0.8
CN(C)C(=O)COC(=O)c1cc(Cl)cc(Cl)c1N	0.7	11	26	-29	-8	1.3
CCN(CCO)C(=O)C12CCC(C)(C(=O)C1)C2(C)C (stereo not given)	1.1	-6	-10	-22	-7	1.2
O=C(Nc1ccccc1F)C1CCCN(S(=O)(=O)c2cccc3cccnc23)C1 (stereo not given)	0.2	7	76*	-73	-5	1.7
COCCn1nnnc1C(c1ccccn1)N1CCN(c2cc(Cl)ccc2C)CC1 (stereo not given)	0.6	10	42	41	5	0.6
Cc1ccc(O)c(CC(C)C)n1	1	0	-1	0	6	1
CCOC(=O)c1c(NC(=O)CN2CCOCC2)sc2c1CCCC2=O	0.8	26	18	51*	-4	0.5
COc1cccc(OC)c1C(=O)N1CCN=C1SCc1cccnc1	0.6	-2	44	16	-1	0.8
O=C(NCC1COc2ccccc2O1)C1CCCN(S(=O)(=O)c2cccc3nsnc23)C1 (stereo not given)	0.5	-3	54*	61*	-5	0.4
C/C(=N/NC(=O)c1cccs1)c1ccc(NC(=O)COc2ccc(Cl)cc2)cc1	1.1	0	-7	-2	-6	1
Cc1nnc(NC(=O)Cc2ccc(OCc3c(C)noc3C)cc2)s1	1.1	24	-11	18	-7	0.8
O=C(NCc1ccco1)c1ccccc1NS(=O)(=O)c1ccc2c(c1)OCCO2	0.4	2	56*	-61	11	1.6

Assay outcomes as filed in PubChem BioAssay.
